Rows were chosen to be rich in hits. Some 28% of all compounds tested hit in one or more screens of this group.
PLK1 inh: inhibitors of human PLK1 kinase; P53350; recombinant PLK1 kinase, TR-FRET peptide phosphorylation; inhibition, % at 10 µM; 0.53% of 97,000 active;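 active = inhibition of 50% or more in the single-concentration screen; inactive = inhibition below 50%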
CYP2C9 act: activators of human CYP2C9; P11712; recombinant CYP2C9, luciferin-H conversion, luminescence; hits give high values; factor 1 = untreated enzyme, 0 = blocked; activation factor at 5 µM; 1.4% of 96,000 active; AID 1024;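 active = activation factor of 2 or more for CYP2C9 at a 5 µM dose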
Target sequence (P11712 whole entry, looked up): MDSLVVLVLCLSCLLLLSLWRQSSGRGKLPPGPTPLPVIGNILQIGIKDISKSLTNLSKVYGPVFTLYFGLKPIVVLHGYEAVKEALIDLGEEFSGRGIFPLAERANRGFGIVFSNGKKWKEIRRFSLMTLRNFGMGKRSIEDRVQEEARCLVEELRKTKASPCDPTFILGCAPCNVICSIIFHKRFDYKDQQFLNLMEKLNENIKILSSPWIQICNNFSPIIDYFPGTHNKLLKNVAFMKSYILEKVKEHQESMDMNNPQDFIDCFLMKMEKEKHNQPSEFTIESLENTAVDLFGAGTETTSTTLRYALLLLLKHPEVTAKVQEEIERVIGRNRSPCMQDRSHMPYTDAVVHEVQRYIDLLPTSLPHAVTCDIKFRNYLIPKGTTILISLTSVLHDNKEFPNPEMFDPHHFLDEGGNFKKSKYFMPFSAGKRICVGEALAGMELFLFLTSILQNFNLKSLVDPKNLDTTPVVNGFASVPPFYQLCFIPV
CYP2C9 inh: blocks human cytochrome P450 2C9. P11712. CYP2C9 Supersomes, luciferin-H conversion, luminescence. inhibition, % at 5 µM. 20% of 96,000 active;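 active = blocking of liver enzyme CYP2C9 beyond about 50% at 5 µM, limit read from the data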
PLK1 PBD inh: blocks phosphopeptide binding to human Plk1 polo box domain; 0.13% of 97,000 active; Plk1 PBD phosphopeptide binding, fluorescence polarization; AID 693; P53350; inhibition, %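 (tested at about 20 µM)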; in the data active = inhibition above about 34%, passing the limit was not always enough
CYP2C19 activ: cytochrome P450 2C19 (human) activation | recombinant CYP2C19, luciferin-H EGE luminescence; hits give high values; 0 = fully inhibited enzyme, 1 = untreated enzyme | activation factor at 5 µM | P33261 | AID 1025 | 96,000 tested, under 10 active;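 active = activation factor of at least 2 at 5 µM in the primary screen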
CYP2C19 inhib: inhibitors of human CYP2C19; P33261; CYP2C19 Supersomes, luciferin-H EGE luminescence, 30 min; inhibition, % at 5 µM; 21% of 96,000 active; AID 778;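 active = CYP2C19 inhibition above a set limit at 5 µM in the primary screen, cut at about 50% in these data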
A number is an active result; . = inactive; / = no result shown.

SMILES	PLK1 inh	CYP2C9 act	CYP2C9 inh	PLK1 PBD inh	CYP2C19 activ	CYP2C19 inhib
COc1cccc(N2CC(C(=O)Nc3ccc(C(=O)OC(C)C)cc3)CC2=O)c1 (stereo not given)	.	.	71	.	.	51
CCOC(=O)N1CCN(C(=O)CSCC(=O)Nc2nc(-c3cccs3)cs2)CC1	.	/	/	.	/	/
O=C1CC(c2ccccc2)c2c(O)cc(O)cc2O1 (stereo not given)	.	.	79	.	.	63
O=C(c1cccc(F)c1)N1CCN(C(=O)c2cc(-c3ccc(Cl)cc3Cl)on2)CC1	.	.	.	.	.	80
Clc1ccc(-c2nnnn2-c2ccc(Cl)c(Cl)c2)cc1Cl	.	.	53	.	.	96
CCCCCCC1CC(CSC(=N)N)OC1=O (stereo not given)	.	.	.	.	.	79.3
COc1ccc(S(=O)(=O)N2CCCN(S(=O)(=O)c3ccc(OC)cc3C)CC2)c(C)c1	/	2.1	.	/	.	.
CC(=O)c1cc2c(cc1NC(=O)CCCC(=O)O)OCO2	.	.	.	.	.	.
CC(C)c1ccc(CNc2ccc(N3CCOCC3)cc2)cc1	.	.	.	.	.	95
COc1cc(NC(=O)C2CCN(S(=O)(=O)c3ccc(Cl)cc3)CC2)ccc1-n1cnnn1	.	.	.	.	.	.
O=C(C1CCCN(S(=O)(=O)Cc2ccccc2)C1)N1CCC(Cc2ccccc2)CC1 (stereo not given)	.	.	85	.	.	97
O=C(CSc1nnc(-c2ccccc2)c(-c2ccccc2)n1)NCc1ccco1	.	/	/	.	/	/
CSc1nc(N(C)NC(=O)c2ccc(F)cc2)c2ccccc2n1	.	.	.	.	.	.
CCCCOC(=O)c1[nH]c2c(c1C)C(=O)CC(c1cc(OC)c(OC)c(OC)c1)C2 (stereo not given)	/	.	63	/	.	.
COc1ccc(-c2nnn(CC(=O)NCc3cccs3)n2)cc1OC	.	.	.	.	.	.
COc1ccc(CNC(=O)CN(C(=O)CCC(=O)Nc2ccccn2)c2ccccc2OC)cc1	.	.	64	.	.	.
CC(=O)N1c2c(cc(Br)cc2S(=O)(=O)N2CCN(C(=O)c3ccco3)CC2)CC1C (stereo not given)	.	/	/	.	/	/
CCOC(=O)c1c(N)sc(C(O)(C(F)(F)F)C(F)(F)F)c1-c1ccc(OC)cc1OC	.	.	71.9	.	.	54.9
COC(=O)C1CCN(S(=O)(=O)c2cn(C)c(=O)n(C)c2=O)CC1	.	.	.	.	.	.
O=C(CSc1nnc(-c2ccco2)c(-c2ccco2)n1)Nc1ccccc1	.	.	73.0	.	.	.
CCOC(=O)C(C)Oc1cccc2c(=O)n(CC(=O)N3CCN(C(=O)OCC)CC3)ccc12 (stereo not given)	.	.	.	.	.	.
COc1ccccc1NC(=O)c1nn(-c2ccc(F)c(F)c2)ccc1=O	.	.	.	.	.	.
CC(=O)N(Cc1cc2cc(C)c(C)cc2n2nnnc12)CC1COCCO1 (stereo not given)	.	.	.	.	.	.
Cc1cccc(N2C(N)=NC(N)=NC23CCCCC3)c1	.	.	.	.	.	.
O=S(=O)(Nc1ccc2c3c(cccc13)CC2)c1ccc(F)cc1	.	.	.	.	.	70
SMILES	PLK1 inh	CYP2C9 act	CYP2C9 inh	PLK1 PBD inh	CYP2C19 activ	CYP2C19 inhib
CCCCC(CC)C(=O)NCCCN1CCN(CCCNC(=O)C(CC)CCCC)CC1 (stereo not given)	/	.	.	/	.	.
Cc1ccc(C(=O)CC2(O)C(=O)Nc3ccccc32)s1 (stereo not given)	.	.	.	.	.	.
O=C(O)c1cccc(CSc2nnc(-c3ccco3)o2)c1	.	.	.	.	.	.
O=C(NCC(c1cccs1)N1CCOCC1)c1ccc(Cl)s1 (stereo not given)	.	.	54	.	.	72
Cc1ccc(S(=O)(=O)N2CCC(O)(c3cccnc3)CC2)cc1	.	2.1	.	.	.	54
CC1CCCCC1NC(=O)c1cn(C)c2ccc(S(=O)(=O)N3CCCC3)cc2c1=O (stereo not given)	/	.	.	/	.	.
N/C(=N\OC(=O)c1ccc(Cl)cc1)c1nonc1N	.	.	.	.	.	.
C/C(N)=C(/C#N)C(=O)COC(=O)C1CCC(C(C)(C)C)CC1 (stereo not given)	.	.	84.0	.	.	89.6
CCOC(=O)C1=C(CSc2nccn2C)NC(=O)NC1c1ccc2c(c1)OCO2 (stereo not given)	.	.	.	.	.	88

Screening results from PubChem.
